Test in all cases: DAPPL (digital affinity profiling via proximity ligation, sequencing); 10 mM Tris-HCl pH 7.5, 50 mM NaCl, 1 mM DTT, 4% glycerol, room temperature, 30 min; GST-TFs on glutathione beads, 16-mer random dsDNA library, 0.1% formaldehyde crosslink after washing; high values mean tight binding
The target in one assay is T1, FEV (Homo sapiens, UniProt Q99581 1-238).
T1 sequence: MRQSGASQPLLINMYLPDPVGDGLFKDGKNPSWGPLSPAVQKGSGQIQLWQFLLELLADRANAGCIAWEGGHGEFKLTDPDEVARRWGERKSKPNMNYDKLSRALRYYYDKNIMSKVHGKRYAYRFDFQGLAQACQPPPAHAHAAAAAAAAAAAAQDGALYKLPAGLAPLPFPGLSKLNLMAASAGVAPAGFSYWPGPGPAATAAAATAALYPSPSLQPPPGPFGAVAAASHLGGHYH
The following applies: protein: recombinant; tags: N-terminal GST; dsDNA, one strand shown. Summed up:
(§1)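 A tag-only sample was pooled with DNA-barcoded human transcription factors that had been expressed in yeast as GST fusions and captured on glutathione beads. The pools were incubated for 30 min at room temperature with 200 nmole of a random double-stranded 16-mer DNA library in Tris/NaCl/DTT/glycerol buffer, then washed, crosslinked with 0.1% formaldehyde, proximity-ligated (BsaI/T4 ligase, 1 h, 37 °C), PCR-amplified and sequenced on an Illumina NextSeq500. Binding signal is each hexamer's read frequency for a factor divided by its frequency for the tag-only sample.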

The target of another assay is ETV5 (Homo sapiens, UniProt P41161 1-510). The settings on record: protein: recombinant; tags: N-terminal GST; dsDNA, one strand shown. Summed up:
as §1

The target in a further assay is HSF1 (Homo sapiens, UniProt Q00613 1-529). The following applies: protein: recombinant; tags: N-terminal GST; chain copies: 3; dsDNA, one strand shown. Summed up: as §1
Chain of HSF1 (Q00613 whole entry): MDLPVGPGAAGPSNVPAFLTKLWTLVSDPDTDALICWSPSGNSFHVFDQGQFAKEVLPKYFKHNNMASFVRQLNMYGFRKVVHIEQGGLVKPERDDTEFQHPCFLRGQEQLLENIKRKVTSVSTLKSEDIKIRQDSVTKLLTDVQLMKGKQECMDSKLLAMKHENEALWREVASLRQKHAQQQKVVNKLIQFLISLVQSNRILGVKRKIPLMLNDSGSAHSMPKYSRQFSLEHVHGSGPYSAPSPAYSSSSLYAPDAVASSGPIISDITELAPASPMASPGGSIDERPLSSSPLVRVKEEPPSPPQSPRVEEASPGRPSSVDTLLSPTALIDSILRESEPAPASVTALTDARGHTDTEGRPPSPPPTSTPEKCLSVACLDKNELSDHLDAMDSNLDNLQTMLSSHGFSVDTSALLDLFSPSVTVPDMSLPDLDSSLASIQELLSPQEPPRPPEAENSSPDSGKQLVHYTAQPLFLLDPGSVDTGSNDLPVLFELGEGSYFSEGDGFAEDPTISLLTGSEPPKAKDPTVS
The target of the next assay is T2, SPIC (Homo sapiens, UniProt Q8N5J4 1-248).
T2 sequence: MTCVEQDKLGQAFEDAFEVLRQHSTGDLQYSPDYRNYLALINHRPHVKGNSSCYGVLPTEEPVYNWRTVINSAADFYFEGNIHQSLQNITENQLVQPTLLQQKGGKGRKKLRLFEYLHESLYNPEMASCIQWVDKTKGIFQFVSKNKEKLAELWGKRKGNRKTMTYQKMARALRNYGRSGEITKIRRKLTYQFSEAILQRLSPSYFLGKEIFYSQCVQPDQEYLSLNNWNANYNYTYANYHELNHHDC
The settings on record: protein: recombinant; tags: N-terminal GST; dsDNA, one strand shown. An outline of the steps: as §1

Another assay addresses ELF4 (Homo sapiens, UniProt Q99607 1-663). The settings on record: protein: recombinant; tags: N-terminal GST; dsDNA, one strand shown. An outline of the steps: as §1
The target in the next assay is T3, ELK4 (Homo sapiens, UniProt P28324-2 1-405).
T3 sequence: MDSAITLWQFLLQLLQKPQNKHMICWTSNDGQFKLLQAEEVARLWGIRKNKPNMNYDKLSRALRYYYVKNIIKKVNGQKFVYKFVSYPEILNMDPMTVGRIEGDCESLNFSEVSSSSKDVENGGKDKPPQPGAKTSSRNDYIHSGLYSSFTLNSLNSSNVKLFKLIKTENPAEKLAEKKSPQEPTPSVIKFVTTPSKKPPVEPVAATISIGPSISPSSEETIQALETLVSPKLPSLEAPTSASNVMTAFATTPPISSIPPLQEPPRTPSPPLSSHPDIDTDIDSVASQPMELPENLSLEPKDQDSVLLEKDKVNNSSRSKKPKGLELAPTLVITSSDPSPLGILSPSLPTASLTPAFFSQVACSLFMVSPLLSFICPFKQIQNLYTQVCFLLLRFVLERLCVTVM
The settings on record: protein: recombinant; tags: N-terminal GST; dsDNA, one strand shown. An outline of the steps:
as §1

Another assay concerns the target T4, ETV2 (Homo sapiens, UniProt O00321 1-342).
T4 sequence: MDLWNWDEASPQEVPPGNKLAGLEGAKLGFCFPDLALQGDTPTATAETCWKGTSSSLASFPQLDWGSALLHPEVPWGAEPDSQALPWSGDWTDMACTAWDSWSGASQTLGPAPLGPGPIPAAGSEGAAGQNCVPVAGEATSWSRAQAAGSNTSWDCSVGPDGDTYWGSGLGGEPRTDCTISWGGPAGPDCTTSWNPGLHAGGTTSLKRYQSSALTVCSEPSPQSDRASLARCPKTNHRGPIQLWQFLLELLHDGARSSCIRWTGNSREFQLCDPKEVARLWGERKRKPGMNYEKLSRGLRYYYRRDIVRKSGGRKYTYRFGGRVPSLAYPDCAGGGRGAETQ
The following applies: protein: recombinant; tags: N-terminal GST; dsDNA, one strand shown. An outline of the steps: as §1

In another assay the target is T5, ELF3 (Homo sapiens, UniProt P78545 1-371).
T5 sequence: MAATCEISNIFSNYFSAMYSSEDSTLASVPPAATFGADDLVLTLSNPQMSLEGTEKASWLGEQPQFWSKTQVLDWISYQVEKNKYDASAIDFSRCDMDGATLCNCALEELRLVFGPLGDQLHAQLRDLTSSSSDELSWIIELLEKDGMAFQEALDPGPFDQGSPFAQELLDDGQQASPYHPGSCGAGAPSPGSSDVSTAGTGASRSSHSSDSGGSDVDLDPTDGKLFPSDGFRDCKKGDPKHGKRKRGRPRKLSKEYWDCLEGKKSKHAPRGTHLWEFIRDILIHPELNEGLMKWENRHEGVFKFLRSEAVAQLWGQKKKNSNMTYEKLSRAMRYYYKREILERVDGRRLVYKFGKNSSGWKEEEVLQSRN
The following applies: protein: recombinant; tags: N-terminal GST; dsDNA, one strand shown. Summed up:
as §1

For a further assay, the target named is CRX (Homo sapiens, UniProt O43186 1-299). The following applies: protein: recombinant; tags: N-terminal GST; dsDNA, one strand shown. Summed up: as §1
Chain of CRX (O43186 whole entry): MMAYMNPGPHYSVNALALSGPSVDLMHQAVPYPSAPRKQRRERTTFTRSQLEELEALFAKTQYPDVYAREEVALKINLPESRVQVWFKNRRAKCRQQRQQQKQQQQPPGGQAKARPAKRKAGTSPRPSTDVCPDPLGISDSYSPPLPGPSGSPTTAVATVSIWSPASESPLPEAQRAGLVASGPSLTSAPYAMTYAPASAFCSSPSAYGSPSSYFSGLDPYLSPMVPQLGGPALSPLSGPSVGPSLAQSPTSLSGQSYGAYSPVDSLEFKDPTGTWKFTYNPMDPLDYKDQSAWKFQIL
The next assay has as its target ETV1 (Homo sapiens, UniProt P50549 1-477). The settings on record: protein: recombinant; tags: N-terminal GST; dsDNA, one strand shown. Summed up:
as §1

Another assay has as its target T6, ERF (Homo sapiens, UniProt P50548 1-548).
T6 sequence: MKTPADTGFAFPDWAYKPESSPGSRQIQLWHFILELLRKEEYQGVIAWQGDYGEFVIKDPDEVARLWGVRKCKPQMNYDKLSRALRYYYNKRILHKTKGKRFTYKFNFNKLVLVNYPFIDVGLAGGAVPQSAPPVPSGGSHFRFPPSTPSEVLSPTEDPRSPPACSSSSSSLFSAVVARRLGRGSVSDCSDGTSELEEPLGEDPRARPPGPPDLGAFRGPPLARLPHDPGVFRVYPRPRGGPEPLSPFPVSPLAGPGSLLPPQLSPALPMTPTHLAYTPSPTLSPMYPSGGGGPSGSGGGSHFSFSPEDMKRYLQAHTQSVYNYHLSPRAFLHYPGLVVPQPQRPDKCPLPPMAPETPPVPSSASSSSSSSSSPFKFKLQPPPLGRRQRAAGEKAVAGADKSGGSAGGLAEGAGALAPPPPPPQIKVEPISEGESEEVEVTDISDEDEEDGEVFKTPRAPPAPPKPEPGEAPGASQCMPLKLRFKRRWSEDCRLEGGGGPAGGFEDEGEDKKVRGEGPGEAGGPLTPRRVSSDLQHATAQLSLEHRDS
The following applies: protein: recombinant; tags: N-terminal GST; dsDNA, one strand shown. Summed up:
as §1

Another assay deals with T7, ETV3L (Homo sapiens, UniProt Q6ZN32 1-361).
T7 sequence: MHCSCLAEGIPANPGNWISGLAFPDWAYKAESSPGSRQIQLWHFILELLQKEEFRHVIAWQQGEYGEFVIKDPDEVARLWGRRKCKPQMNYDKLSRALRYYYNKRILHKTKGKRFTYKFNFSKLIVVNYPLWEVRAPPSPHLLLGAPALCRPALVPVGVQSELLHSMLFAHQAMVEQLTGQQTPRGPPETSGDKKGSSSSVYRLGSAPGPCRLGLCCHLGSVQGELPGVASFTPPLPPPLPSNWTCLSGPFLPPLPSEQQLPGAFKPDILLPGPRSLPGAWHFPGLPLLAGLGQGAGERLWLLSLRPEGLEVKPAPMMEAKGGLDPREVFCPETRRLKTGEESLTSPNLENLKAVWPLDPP
The settings on record: protein: recombinant; tags: N-terminal GST; dsDNA, one strand shown. Summed up: as §1

A further assay addresses T8, ETS2 (Homo sapiens, UniProt P15036 1-469).
T8 sequence: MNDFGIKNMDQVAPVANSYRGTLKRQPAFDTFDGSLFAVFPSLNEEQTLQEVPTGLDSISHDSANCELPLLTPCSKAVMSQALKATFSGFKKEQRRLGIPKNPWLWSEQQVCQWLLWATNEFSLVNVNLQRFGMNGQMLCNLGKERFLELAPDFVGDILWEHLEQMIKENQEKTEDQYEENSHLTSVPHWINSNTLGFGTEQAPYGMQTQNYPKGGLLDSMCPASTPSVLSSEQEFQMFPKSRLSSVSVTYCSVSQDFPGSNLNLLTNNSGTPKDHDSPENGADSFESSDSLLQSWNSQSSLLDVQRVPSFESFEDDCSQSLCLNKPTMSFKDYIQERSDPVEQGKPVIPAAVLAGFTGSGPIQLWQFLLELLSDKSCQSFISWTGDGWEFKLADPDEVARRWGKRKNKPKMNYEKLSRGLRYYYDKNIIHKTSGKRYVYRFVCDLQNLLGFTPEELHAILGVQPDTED
The following applies: protein: recombinant; tags: N-terminal GST; dsDNA, one strand shown. An outline of the steps: as §1

Another assay addresses T9, SPDEF (Homo sapiens, UniProt O95238 1-335).
T9 sequence: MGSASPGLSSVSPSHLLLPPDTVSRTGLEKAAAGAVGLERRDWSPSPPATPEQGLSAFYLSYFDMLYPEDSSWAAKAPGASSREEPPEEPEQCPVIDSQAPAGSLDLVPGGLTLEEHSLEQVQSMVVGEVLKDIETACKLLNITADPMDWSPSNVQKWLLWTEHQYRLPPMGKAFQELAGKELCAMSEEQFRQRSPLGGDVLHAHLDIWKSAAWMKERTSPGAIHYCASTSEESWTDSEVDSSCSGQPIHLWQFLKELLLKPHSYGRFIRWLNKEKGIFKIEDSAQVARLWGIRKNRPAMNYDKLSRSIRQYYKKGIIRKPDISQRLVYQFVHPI
The following applies: protein: recombinant; tags: N-terminal GST; dsDNA, one strand shown. An outline of the steps:
as §1

The target of a further assay is T10, ETV7 (Homo sapiens, UniProt Q9Y603 1-341).
T10 sequence: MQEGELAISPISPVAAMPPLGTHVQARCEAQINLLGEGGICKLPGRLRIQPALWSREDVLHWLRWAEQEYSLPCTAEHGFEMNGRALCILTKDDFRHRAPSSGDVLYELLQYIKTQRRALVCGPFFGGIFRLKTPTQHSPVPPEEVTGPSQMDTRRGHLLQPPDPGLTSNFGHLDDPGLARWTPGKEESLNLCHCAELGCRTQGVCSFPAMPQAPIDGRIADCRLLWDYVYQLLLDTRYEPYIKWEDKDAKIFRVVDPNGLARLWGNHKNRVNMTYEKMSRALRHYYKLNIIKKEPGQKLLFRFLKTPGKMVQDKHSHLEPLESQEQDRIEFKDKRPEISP
The following applies: protein: recombinant; tags: N-terminal GST; dsDNA, one strand shown. An outline of the steps: as §1

The target in the next assay is T11, ELF5 (Homo sapiens, UniProt Q9UKW6-2 1-255).
T11 sequence: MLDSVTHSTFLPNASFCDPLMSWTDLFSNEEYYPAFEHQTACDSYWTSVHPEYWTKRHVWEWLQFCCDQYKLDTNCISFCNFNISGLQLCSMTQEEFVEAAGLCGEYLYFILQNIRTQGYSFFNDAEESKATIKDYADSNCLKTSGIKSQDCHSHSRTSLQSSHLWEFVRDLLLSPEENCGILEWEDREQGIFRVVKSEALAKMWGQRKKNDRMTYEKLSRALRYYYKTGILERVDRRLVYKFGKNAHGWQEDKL
The settings on record: protein: recombinant; tags: N-terminal GST; dsDNA, one strand shown. An outline of the steps: as §1

A further assay concerns the target T12, ETV3 (Homo sapiens, UniProt P41162-2 1-143).
T12 sequence: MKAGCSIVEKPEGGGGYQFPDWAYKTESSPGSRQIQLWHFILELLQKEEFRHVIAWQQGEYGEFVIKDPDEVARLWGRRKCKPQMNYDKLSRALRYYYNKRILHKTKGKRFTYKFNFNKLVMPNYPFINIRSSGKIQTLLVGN
The settings on record: protein: recombinant; tags: N-terminal GST; dsDNA, one strand shown. Summed up:
as §1

The target of another assay is ETV6 (Homo sapiens, UniProt P41212 1-452). The settings on record: protein: recombinant; tags: N-terminal GST; dsDNA, one strand shown. An outline of the steps:
as §1

Chain of ETV1 (P50549 whole entry): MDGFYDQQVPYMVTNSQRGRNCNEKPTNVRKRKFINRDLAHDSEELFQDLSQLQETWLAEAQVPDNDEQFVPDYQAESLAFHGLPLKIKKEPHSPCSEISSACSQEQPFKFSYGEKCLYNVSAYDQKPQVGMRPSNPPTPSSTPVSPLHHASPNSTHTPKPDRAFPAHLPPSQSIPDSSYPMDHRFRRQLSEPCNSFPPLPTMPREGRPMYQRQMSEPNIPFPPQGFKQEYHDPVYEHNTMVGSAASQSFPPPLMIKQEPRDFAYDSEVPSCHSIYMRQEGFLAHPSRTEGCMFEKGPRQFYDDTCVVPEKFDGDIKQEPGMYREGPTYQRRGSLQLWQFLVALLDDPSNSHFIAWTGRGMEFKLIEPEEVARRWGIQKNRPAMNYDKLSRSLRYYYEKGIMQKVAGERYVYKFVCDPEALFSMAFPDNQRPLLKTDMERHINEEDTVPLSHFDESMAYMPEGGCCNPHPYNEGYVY
Chain of ETV5 (P41161 whole entry): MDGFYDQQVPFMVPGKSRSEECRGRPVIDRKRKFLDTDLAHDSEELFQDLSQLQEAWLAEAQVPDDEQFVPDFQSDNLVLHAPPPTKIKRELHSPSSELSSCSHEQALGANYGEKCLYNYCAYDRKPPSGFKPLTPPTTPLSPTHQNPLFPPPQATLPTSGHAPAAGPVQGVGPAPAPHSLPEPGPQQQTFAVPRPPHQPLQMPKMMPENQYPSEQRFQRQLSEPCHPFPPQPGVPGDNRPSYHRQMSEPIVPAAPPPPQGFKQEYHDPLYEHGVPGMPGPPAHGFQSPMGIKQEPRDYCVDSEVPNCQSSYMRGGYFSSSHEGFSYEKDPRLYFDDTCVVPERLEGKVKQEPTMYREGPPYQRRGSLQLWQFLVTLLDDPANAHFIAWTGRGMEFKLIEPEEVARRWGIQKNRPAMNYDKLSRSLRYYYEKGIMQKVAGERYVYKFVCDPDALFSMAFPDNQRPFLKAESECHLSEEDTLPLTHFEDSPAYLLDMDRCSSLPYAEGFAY
Chain of ETV6 (P41212 whole entry): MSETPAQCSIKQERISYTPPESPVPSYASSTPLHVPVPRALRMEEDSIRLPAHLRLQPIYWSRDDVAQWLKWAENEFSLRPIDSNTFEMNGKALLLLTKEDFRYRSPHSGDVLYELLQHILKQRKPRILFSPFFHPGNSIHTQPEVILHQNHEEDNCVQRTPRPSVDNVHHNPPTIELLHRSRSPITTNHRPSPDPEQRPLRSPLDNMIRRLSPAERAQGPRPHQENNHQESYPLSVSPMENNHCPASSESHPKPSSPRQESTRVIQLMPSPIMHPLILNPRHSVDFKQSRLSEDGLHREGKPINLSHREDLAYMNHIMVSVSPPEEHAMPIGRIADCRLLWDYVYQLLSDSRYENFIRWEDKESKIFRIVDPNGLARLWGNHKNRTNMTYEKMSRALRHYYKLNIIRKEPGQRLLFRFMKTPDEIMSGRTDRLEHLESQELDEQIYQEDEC
Chain of ELF4 (Q99607 whole entry): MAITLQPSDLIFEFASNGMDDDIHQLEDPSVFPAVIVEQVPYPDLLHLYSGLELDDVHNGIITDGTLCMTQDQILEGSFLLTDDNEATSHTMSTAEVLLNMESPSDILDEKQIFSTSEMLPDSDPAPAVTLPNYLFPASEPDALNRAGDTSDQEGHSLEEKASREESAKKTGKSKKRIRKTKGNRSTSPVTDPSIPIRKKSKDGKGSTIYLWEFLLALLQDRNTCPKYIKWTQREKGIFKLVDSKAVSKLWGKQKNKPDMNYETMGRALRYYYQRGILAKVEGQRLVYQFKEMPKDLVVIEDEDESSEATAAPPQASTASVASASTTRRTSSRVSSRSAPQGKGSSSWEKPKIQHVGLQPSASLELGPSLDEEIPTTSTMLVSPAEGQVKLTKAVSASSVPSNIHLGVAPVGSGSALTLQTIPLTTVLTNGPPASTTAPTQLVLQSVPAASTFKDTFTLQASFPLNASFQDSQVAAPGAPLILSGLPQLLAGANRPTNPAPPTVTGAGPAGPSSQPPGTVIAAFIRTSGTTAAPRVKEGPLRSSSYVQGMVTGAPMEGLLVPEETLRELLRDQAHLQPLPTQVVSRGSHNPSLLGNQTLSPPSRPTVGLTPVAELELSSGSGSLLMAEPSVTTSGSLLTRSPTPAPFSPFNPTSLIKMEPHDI

On to ATACAG, for which the binding signal is 1.14 fold enrichment (6-mer frequency, TF over GST control) in the assay with FEV; 1.13 fold enrichment (6-mer frequency, TF over GST control) with ETV5; 1.02 fold enrichment (6-mer frequency, TF over GST control) with HSF1; 1.14 fold enrichment (6-mer frequency, TF over GST control) with SPIC; 1.18 fold enrichment (6-mer frequency, TF over GST control) with ELF4; 1.08 fold enrichment (6-mer frequency, TF over GST control) in the assay with ELK4. The binding signal with ETV2 was 1.24 fold enrichment (6-mer frequency, TF over GST control); in the assay with ELF3 it was 1.12 fold enrichment (6-mer frequency, TF over GST control); in the assay with CRX, 1.02 fold enrichment (6-mer frequency, TF over GST control); with ETV1 it was 1.11 fold enrichment (6-mer frequency, TF over GST control); in the assay with ERF, 1.16 fold enrichment (6-mer frequency, TF over GST control); with ETV3L, 1.1 fold enrichment (6-mer frequency, TF over GST control). The binding signal in the assay with ETS2 was 1.17 fold enrichment (6-mer frequency, TF over GST control); with SPDEF, 1.21 fold enrichment (6-mer frequency, TF over GST control); with ETV7, 1.18 fold enrichment (6-mer frequency, TF over GST control); in the assay with ELF5 it was 1.17 fold enrichment (6-mer frequency, TF over GST control); in the assay with ETV3, 1.18 fold enrichment (6-mer frequency, TF over GST control); with ETV6, 1.12 fold enrichment (6-mer frequency, TF over GST control).

These data come from article PMC7862700, “An all-to-all approach to the identification of sequence-specific readers for epigenetic DNA modifications on cytosine”.
